The text below walks through data of PubChem BioAssay (Tox21).

Test [1] is described as follows: qHTS assay to test for compound auto fluorescence at 535 nm (green) in HEK293 cells (AID 720680). On the technique in general: Quantitative high-throughput screening tests each substance at several concentrations.
Test [2] in a line: qHTS assay to test for compound auto fluorescence at 460 nm (blue) in HEK293 cell free culture (AID 720681). The method, boiled down:
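Blue fluorescence (Ex 405/Em 460 nm, triamterene-equivalent) was read immediately after pin transfer of compound or DMSO into medium (DMEM, 10% FBS) without cells.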

Test [3] is described as follows: qHTS assay to test for compound auto fluorescence at 535 nm (green) in HEK293 cell free culture (AID 720682). The method, boiled down: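 Steps: dispense DMEM/10% FBS into empty wells; pin in compound or DMSO; measure fluorescence at 485/535 nm. Values are fluorescein equivalents.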
A short description of test [4]: qHTS assay to test for compound auto fluorescence at 590 nm (red) in HEK293 cell free culture (AID 720683). The method, boiled down:
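Red-channel autofluorescence of compounds in culture medium (DMEM, 10% FBS), no cells, measured at 540/590 nm. Rose Bengal sodium is the reference fluorophore for equivalence.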

The nature of test [5]: qHTS assay to test for compound auto fluorescence at 590 nm (red) in HepG2 cell free culture (AID 720684). The procedure, abridged: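 Steps: dispense MEM/10% FBS medium, no cells; pin compound or DMSO vehicle; read red channel, Ex/Em 540/590 nm. Output given as Rose Bengal sodium equivalents.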
Test [6] can be described thus: qHTS assay to test for compound auto fluorescence at 460 nm (blue) in HepG2 cell free culture (AID 720685). The method, boiled down: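 Compound (23 nL) or DMSO pinned into cell-free MEM with 10% FBS; blue fluorescence read at 405/460 nm excitation/emission, expressed as auto-fluorescence equivalency to triamterene.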
The nature of test [7]: qHTS assay to test for compound auto fluorescence at 535 nm (green) in HepG2 cell free culture (AID 720686).
Test [8] in a line: qHTS assay to test for compound auto fluorescence at 460 nm (blue) in HepG2 cells (AID 720687). The procedure, abridged:
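Blue-channel autofluorescence (Ex/Em 405/460 nm, triamterene-equivalent) was measured after 1 hr compound exposure at 37 C, 5% CO2. Cells were HepG2, plated overnight at 37 C in MEM plus 10% FBS.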

In test [9] the target is Glucocorticoid receptor (Homo sapiens) (UniProt P04150). The test is described as follows: qHTS assay to identify small molecule agonists of the glucocorticoid receptor (GR) signaling pathway (AID 720691; active = well fitted activation curve with a large enough effect in the signal ratio in the repeat runs, not every such curve was filed as active; inconclusive = weak or mixed curves, or effect the other way; inactive = no such curve, though single readings can be large or run the other way; the % refers to the signal ratio; also: potency is read from the fitted curve at half-maximal effect). The conditions noted are these: GR-bla HeLa, beta-lactamase reporter ratio, 18 h; activation: at 62.4 µM (top of the series). The procedure, abridged:
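Fluorescence intensity from LiveBLAzer B/G FRET substrate (2 h, room temperature) reports beta-lactamase expression driven by the glucocorticoid response element in GR-bla HeLa cells after 18 h compound exposure at 37 C.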

Test [10] shares this target. Put plainly: qHTS assay to identify small molecule antagonists of the glucocorticoid receptor (GR) signaling pathway (AID 720692; active = well fitted inhibition curve with a large enough effect in the signal ratio in the repeat runs, not every such curve was filed as active; inconclusive = weak or mixed curves, or effect the other way; inactive = no such curve, though single readings can be large or run the other way; the % refers to the signal ratio; also: potency is read from the fitted curve at half-maximal effect). The method, boiled down:
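HeLa GR-bla cells; cmpd + dex 5 nM final, 18 h 37 C; LiveBLAzer B/G FRET substrate 2 h RT; fluorescence intensity read. Antagonist mode, qHTS.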

A number with no mark means an inactive call. The source made the active and inactive calls. Unless noted, calls follow the shape of the dose curve; as a rule, active = well fitted curve in the direction sought with a large enough effect in the repeat runs; inconclusive = weak or mixed curves; inactive = flat fitted curve, though single readings scatter.
% is scaled to controls: 0 for no effect and ±100 for the full control effect.

Sequence of Glucocorticoid receptor (Homo sapiens) (P04150 whole entry, looked up): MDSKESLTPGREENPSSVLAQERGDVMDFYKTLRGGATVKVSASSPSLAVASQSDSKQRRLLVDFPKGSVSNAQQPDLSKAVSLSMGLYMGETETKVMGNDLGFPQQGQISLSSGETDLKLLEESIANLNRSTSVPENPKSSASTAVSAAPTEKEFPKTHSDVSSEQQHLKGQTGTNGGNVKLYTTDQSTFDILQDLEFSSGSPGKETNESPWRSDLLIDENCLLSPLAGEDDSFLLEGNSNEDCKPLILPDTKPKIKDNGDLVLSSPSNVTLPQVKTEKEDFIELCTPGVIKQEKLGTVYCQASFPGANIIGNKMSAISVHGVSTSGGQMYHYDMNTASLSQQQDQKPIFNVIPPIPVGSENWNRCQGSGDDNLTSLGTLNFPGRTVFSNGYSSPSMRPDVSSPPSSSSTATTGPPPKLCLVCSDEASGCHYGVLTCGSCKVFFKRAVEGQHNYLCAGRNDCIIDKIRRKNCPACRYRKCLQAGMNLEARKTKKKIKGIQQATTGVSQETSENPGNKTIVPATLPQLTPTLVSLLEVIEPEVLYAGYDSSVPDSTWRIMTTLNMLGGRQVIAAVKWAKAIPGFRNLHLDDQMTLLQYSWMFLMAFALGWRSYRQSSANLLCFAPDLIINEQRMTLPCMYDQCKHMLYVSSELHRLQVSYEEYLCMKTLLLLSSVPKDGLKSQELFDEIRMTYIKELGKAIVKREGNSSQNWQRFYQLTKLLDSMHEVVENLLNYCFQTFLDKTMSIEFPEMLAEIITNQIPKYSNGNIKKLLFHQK

Consider `Cn1cc(C(=O)[C@@H]2CCc3nc[nH]c3C2)c2ccccc21`, for which the call in test [1] and in test [3] was inactive. Moreover, the Potency entry in test [2], in [4], in test [5], in [6], in test [7] and in test [8] was “inactive” throughout. Moreover, the Potency result in [9] is “inactive”.
As to `Cc1cccc(CN2CCN(C(c3ccccc3)c3ccc(Cl)cc3)CC2)c1` (configuration not stated), the fluorescence, % of fluorescein in test [1] is 0.0512% [at 18.6 µM]. Moreover, the fluorescence, % of fluorescent control in [2] is -0.0116% [at 18.6 µM]; in test [4], 0.0211% [at 18.6 µM]; in test [6], -0.0261% [at 18.6 µM]; in test [8] it was -0.0938% [at 18.6 µM]. In test [3], the activity change is -0.0053% [at 18.6 µM]. Moreover, the fluorescence, % of Rose Bengal in [5] is 0.0634% [at 18.6 µM]. In test [7], the fluorescence, % of fluorescein control is -0.0169% [at 18.6 µM]. The Potency result in test [9] and in test [10] was “inactive” in each case.
For `Cc1[nH]cnc1C[C@H]1CCc2c(C)c3ccccc3n2C1=O`, the compound was called inactive in test [1] and in test [3]. In addition, the Potency entry in [2], in test [4], in [5], in test [6], in [7] and in test [8] was “inactive” in each case. The Potency entry in test [9] and in [10] was “inactive” in each case.
Consider `CO[Si](CCCNc1ccccc1)(OC)OC`, for which the call in test [1] and in test [3] was inactive. The Potency result in [2], in test [4], in test [5], in test [6], in test [7] and in [8] was “inactive” throughout. Further, the Potency result in [9] and in test [10] was “inactive” throughout.
On to `CCC(Cl)C(Cl)C(Cl)CC(Cl)C(Cl)C(C)Cl` (configuration not stated), for which the result in [1] and in [3] was inactive. For the same compound, the Potency entry in [2], in test [4], in test [5], in test [6], in [7] and in [8] was “inactive” throughout. Moreover, in test [9], the Potency entry was “inactive”.
With `COc1ccc(CN2CCN(C(c3ccc(F)cc3)c3ccc(F)cc3)CC2)c(OC)c1OC`, the call in test [1] and in test [3] was inactive. Moreover, the Potency result in [2], in [4], in [5], in [6], in test [7] and in test [8] was “inactive” throughout. In addition, in test [9], the Potency was 4.77 µM (active).
Regarding `COc1cccc(N)c1`, the compound was classed as inactive in test [1] and in [3]. The Potency result in [2], in [4], in test [5], in [6], in test [7] and in test [8] was “inactive” in each case. Further, the Potency result in test [9] is “inactive”.
Take `CC(C)(C)c1ccc(C(=O)O)cc1`: the outcome in [1] and in test [3] was inactive. Besides, the Potency entry in test [2], in test [4], in test [5], in test [6], in test [7] and in test [8] was “inactive” in each case. Further, the Potency entry in test [9] and in test [10] was “inactive” in each case.
As to `C=C(C)C(=O)OCC[N+](C)(C)C`, the compound was called inactive in [1] and in test [3]. Further, the Potency entry in [2], in test [4], in [5], in test [6], in test [7] and in test [8] was “inactive” each time. Also, the Potency entry in test [9] and in [10] was “inactive” in each case.
Turning to `CCN(CCC#N)c1ccc(N=Nc2c(Cl)cc([N+](=O)[O-])cc2Cl)cc1`, the call in test [1] and in test [3] was inactive. The Potency entry in test [2], in [4], in test [5], in [6], in test [7] and in [8] was “inactive” in each case. Further, the Potency result in test [9] and in [10] was “inactive” in each case.
`CNCc1cc(F)ccc1Oc1ccc(Cl)c(Cl)c1`: the compound was classed as inactive in test [1] and in test [3]. The Potency result in [2], in test [4], in [5], in test [6], in test [7] and in test [8] was “inactive” in each case. Besides, the Potency result in test [9] is “inactive”.
For the compound `O=C(NO)C1(NS(=O)(=O)c2ccc(Oc3ccc(F)cc3)cc2)CCOCC1`, the outcome in [1] and in test [3] was inactive. In addition, the Potency entry in test [2], in test [4], in [5], in test [6], in [7] and in test [8] was “inactive” each time. In addition, the Potency result in test [9] was “inactive”.
As for `CN(C)c1ccc(C2(c3ccc(N(C)C)cc3)OC(=O)c3cc(N(C)C)ccc32)cc1`, the outcome in test [1] and in [3] was inactive. The Potency entry in test [2], in test [4], in test [5], in [6], in [7] and in [8] was “inactive” throughout. The Potency in [9] was 4.35 µM [inconclusive] (active).
Regarding `CCC1=C[C@@H]2CN(C1)Cc1c([nH]c3ccccc13)[C@@](C(=O)OC)(c1cc3c(cc1OC)N(C)[C@H]1[C@@](O)(C(=O)OC)[C@H](OC(C)=O)[C@]4(CC)C=CCN5CC[C@]31[C@@H]54)C2`, the call in [1] and in test [3] was inactive. Besides, the Potency entry in test [2], in test [4], in [5], in test [6], in test [7] and in test [8] was “inactive” in each case. The Potency result in test [9] is “inactive”.
Consider `Cc1cc(CCN2CCN(c3nsc4ccccc34)CC2)cc2c1NC(=O)CC2(C)C`, for which the compound was classed as inactive in test [1] and in [3]. The Potency result in test [2], in test [4], in test [5], in [6], in test [7] and in test [8] was “inactive” throughout. Besides, in test [9], the Potency result is “inactive”.
Regarding `CC(C)=CCOc1ccc(/C=C/C(=O)c2ccc(OCC=C(C)C)cc2OCC(=O)O)cc1`, the outcome in test [1] and in [3] was inactive. The Potency result in test [2], in test [4], in [5], in [6], in test [7] and in test [8] was “inactive” throughout. Moreover, the Potency entry in test [9] was “inactive”. In [10], the Potency was 7.56 µM (active).
On to `CCCCCCOC(=O)c1ccc(O)cc1`, for which the compound was called inactive in test [1] and in test [3]. Besides, the Potency result in test [2], in test [4], in test [5], in test [6], in [7] and in [8] was “inactive” each time. For the same compound, the Potency result in test [9] was “inactive”.
On to `CCCCCCCCCCCCCCCS(=O)(=O)Oc1ccccc1`, for which the call in [1] and in test [3] was inactive. In addition, the Potency result in [2], in [4], in [5], in [6], in test [7] and in test [8] was “inactive” throughout. Besides, the Potency entry in test [9] is “inactive”.
In the case of `CCC1OCC(COc2ccc(Oc3ccccc3)cc2)O1` (configuration not stated), the result in [1] and in test [3] was inactive. Moreover, the Potency result in test [2], in test [4], in test [5], in [6], in test [7] and in test [8] was “inactive” in each case. For the same compound, the Potency entry in test [9] was “inactive”.
Take `Cc1nc(-c2ccc3c(c2)CCN(CCC2CCC(NC(=O)/C=C/c4ccc(F)cc4)CC2)CC3)no1` (configuration not stated): the call in [1] and in test [3] was inactive. The Potency entry in test [2], in [4], in test [5], in test [6], in test [7] and in test [8] was “inactive” each time. In test [9], the Potency was 21.9 µM (active).
